Test results reported in PubChem BioAssay (NCI).
The panel holds about 83,000 compounds, 20% with a hit somewhere; the sample as a whole holds those more often.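 Cells were grown in 96-well plates and exposed to the test compound at a single concentration for 48 hours; results are reported as percent growth, with values below 10 considered active.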 A number with no mark means an inactive call. Active and inactive are the calls of the source.

Assays:
Assay in all cases: NCI-60 one-dose screen, 48 h (100 = growth as untreated, 0 = no growth, -100 = all killed)
Details in all cases: 10 µM unless noted
NCI-H226 lung = test system: NCI-H226 lung
NCI-H322M lung = test system: NCI-H322M lung
HOP-62 NSCLC = test system: HOP-62 NSCLC
NCI-H460 lung = test system: NCI-H460 lung
HOP-92 NSCLC = test system: HOP-92 NSCLC
NCI-H522 lung = test system: NCI-H522 lung
A549/ATCC NSCLC = test system: A549/ATCC NSCLC
786-0 renal = test system: 786-0 renal
COLO 205 colon = test system: COLO 205 colon
DU-145 prostate = test system: DU-145 prostate

| SMILES | growth (NCI-H226 lung) | growth (NCI-H322M lung) | growth (HOP-62 NSCLC) | growth (NCI-H460 lung) | growth (HOP-92 NSCLC) | growth (NCI-H522 lung) | growth (A549/ATCC NSCLC) | growth (786-0 renal) | growth (COLO 205 colon) | growth (DU-145 prostate) |
| --- | --- | --- | --- | --- | --- | --- | --- | --- | --- | --- |
| N#Cc1nc(-c2ccccc2)oc1S(=O)(=O)N1CCN(CCc2ccccn2)CC1 | 98.1% | 95.6% | 109% | 100% | 38.1% | -66% (active) | 103% | 8.4% (active) | 30.1% | 75.4% |
| O=C(O)CCCCCN1C(=O)/C(=C/c2ccc(O)c(O)c2)SC1=S | 106% | 89.9% | 110% | 108% | 139% | 98% | 113% | 105% | 125% | 103% |
| C/C(=N\NC(N)=O)c1c(O)sc(=O)[nH]c1=O | 101% | 97.3% | 96.6% | 106% | 104% | 98.7% | 98.4% | 104% | 108% | 110% |
| CCOC(=O)c1c(Nc2ccccc2)nn2c(N)c(C#N)c(-c3ccc(OC)cc3)nc12 | 42.3% | 95.5% | 61.3% | 61.5% | 47% | 83.3% | 69% | 32.8% | 96.3% | 66.3% |
| CN1C(=S)N(C)C2C1NN=C1SC(c3ccccc3)=CC(=O)N12 (stereo not drawn) | 83.6% | 104% | 109% | 103% | 72.8% | 87.2% | 93.7% | 98% | 111% | 106% |
| Cc1nc2cnc(N)c(C#Cc3cncc(C(=O)Nc4ccc(Cl)c(C(F)(F)F)c4)c3)c2nc1C | 26.7% | 64.9% | 56.8% | 53.8% | -23.9% (active) | 89.5% | 56.6% | 64.3% | 28.5% | 69.4% |
| O=C(N/N=C/c1ccco1)c1[nH]c2ccc(Br)cc2c1-c1ccccc1 | 50.1% | 42.1% | 35.4% | 2.19% (active) | 48.7% | -39.7% (active) | 35.4% | 16.4% | -35.2% (active) | 13.4% |
| N#Cc1nc(-c2ccccc2)oc1S(=O)(=O)N1CCCCC1 | 105% | 104% | 110% | 110% | 55.7% | -62% (active) | 98.7% | 24.7% | 44.1% | 41.6% |
| COc1cc(N=Cc2sc(Nc3nccs3)nc2O)cc(OC)c1OC | 79.5% | 74% | 80.1% | 69.9% | 72.8% | 93.6% | 95.6% | 96.6% | 99.6% | 93.3% |
| Cn1c(SCC(=O)Nc2ccc(-c3nc4ccc([N+](=O)[O-])cc4[nH]3)cc2)nc2ccccc2c1=O | 37.9% | 68.6% | 94.9% | 82.3% | 59.5% | 74.1% | 89.5% | 81.5% | 98.4% | 90.6% |
| COc1cc2cc(Oc3ccc(NC(=O)c4cccc(C(F)(F)F)c4)cc3)c(C)nc2cc1OCCN1CCCCC1 | 103% | 69.2% | 98.1% | -69.4% (active) | 43.7% | 68.9% | 19.2% | 55.4% | -94.8% (active) | 59.4% |
| COC1CCN(Cc2ccc3c(NNC(=O)c4cnccn4)nc4cc(F)ccc4n23)C1 (stereo not drawn) | 28.9% | 30.8% | 30.4% | 6.39% (active) | 40.4% | 7.95% (active) | 18.9% | 12.7% | 12.5% | 34.8% |
| O=C1[C@H]2Cc3c([nH]c4ccccc34)[C@@H](c3ccc(Br)cc3)N2C(=O)CN1C1CCN(Cc2ccccc2)CC1 | 39.5% | 67% | 54% | 30% | 28.9% | -36.7% (active) |  | 41.1% | 12.7% | 38.8% |
| COc1cc(OC)c(S(=O)(=O)NNC(=O)c2ccncc2)cc1C(=O)/C=C/c1ccc(C)cc1 | 89.5% | 62.3% | 103% | 63.4% | 42.1% | 84.9% |  | 57.1% | 99% | 83.1% |
